The results in this text go back to PubChem BioAssay (NCATS).

The structures appear in SMILES notation. Inconclusive results are not listed. Active and inactive are the calls of the source. The call rests on the fitted dose curve; in most records, active means well fitted activation curve with a large enough effect; inconclusive means small, poorly fitted or top-dose-only effect; inactive means no such curve, though single readings can be large or run the other way.
On the % scale 0 is the no-effect control and ±100 the full control effect.

In this experiment the target is Rap guanine nucleotide exchange factor 4 (Homo sapiens) (UniProt Q8WZA2). The experiment in a line: Confirmatory qHTS for agonist of cAMP-regulated guanine nucleotide exchange factor 4 (EPAC2) (AID 1645884).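 Further: nucleotide exchange releases bodipy-GDP from Rap1 and this lowers its fluorescence; nearly all actives have a fitted effect of over 65% in size.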 Conditions: EPAC2 GEF activity, Rap1B-BODIPY-GDP fluorescence; series mostly up to 154 µM; activation: at the top concentration. Background: qHTS replaces the single test concentration by a dilution series.
Chain of Rap guanine nucleotide exchange factor 4 (Homo sapiens) (Q8WZA2 whole entry, looked up): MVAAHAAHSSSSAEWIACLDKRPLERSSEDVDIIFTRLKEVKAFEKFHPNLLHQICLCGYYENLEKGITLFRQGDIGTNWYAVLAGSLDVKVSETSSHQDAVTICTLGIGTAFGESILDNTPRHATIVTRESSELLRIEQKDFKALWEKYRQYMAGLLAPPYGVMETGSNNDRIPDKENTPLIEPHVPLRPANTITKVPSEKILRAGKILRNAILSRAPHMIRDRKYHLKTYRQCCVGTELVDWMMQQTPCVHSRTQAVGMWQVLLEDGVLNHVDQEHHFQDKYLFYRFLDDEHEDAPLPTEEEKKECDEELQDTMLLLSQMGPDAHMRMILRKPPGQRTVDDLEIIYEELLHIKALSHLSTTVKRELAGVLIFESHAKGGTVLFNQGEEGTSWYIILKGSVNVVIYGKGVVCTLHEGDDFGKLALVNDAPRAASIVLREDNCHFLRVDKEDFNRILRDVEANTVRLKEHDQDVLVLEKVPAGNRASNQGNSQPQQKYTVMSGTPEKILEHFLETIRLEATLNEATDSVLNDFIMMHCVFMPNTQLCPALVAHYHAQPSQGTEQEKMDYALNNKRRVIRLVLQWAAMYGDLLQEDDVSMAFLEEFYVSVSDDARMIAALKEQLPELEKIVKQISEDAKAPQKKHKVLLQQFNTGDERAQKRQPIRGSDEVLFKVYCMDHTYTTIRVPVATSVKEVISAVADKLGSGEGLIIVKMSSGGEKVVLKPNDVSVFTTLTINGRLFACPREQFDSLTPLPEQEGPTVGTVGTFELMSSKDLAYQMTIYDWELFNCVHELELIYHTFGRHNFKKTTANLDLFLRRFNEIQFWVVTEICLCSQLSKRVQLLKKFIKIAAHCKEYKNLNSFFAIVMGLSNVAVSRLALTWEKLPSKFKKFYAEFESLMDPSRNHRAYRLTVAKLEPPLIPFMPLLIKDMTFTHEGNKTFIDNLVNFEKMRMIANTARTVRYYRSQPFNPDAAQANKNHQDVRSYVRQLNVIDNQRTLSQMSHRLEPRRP
As to `CC(C)CC1C(=O)N(Cc2cn(CCC3OCCO3)nn2)CCS(=O)(=O)N1Cc1ccc(-c2ccc(F)cc2)cc1` (stereo not drawn), the activation was 7.64% [at 17.1 µM, percent relative to cAMP agonist control] (inactive).

For `CCc1cc2c(-c3ccccc3)cc(=O)oc2cc1OCC(=O)NCC1CCC(C(=O)O)CC1` (stereo not drawn), the “activation” value was -16.2% (inactive).

Consider `Cc1ccc(N2C(=O)c3ccccc3C2C(=O)c2ccc(O)cc2O)cc1` (stereo not drawn), for which the “activation” value was 0.0027% (inactive).

For the compound `CCc1ccc(NC(=O)CSc2nnc(Cc3cccn3C)n2-c2ccc(OC)cc2)cc1`, the activation is 15.3% [at 17.1 µM, percent relative to cAMP agonist control] (inactive).

Take `CCc1ccc2c(c1)C(NC(C)=O)C(=O)N2CCN1CCOCC1` (stereo not drawn): the “activation” value is -0.935% (inactive).

`NC(=O)COC(=O)c1ccc(Cl)c(S(=O)(=O)N(Cc2ccccc2)c2ccc(Cl)cc2)c1`: the activation is 4.76% [at 17.1 µM, percent relative to cAMP agonist control] (inactive).

Turning to `COc1ccc(-c2nn(-c3ccccc3)cc2/C=N/n2cnnc2)cc1OC`, the “activation” value is 17.9% (inactive).

With `C=CCOc1ccc(/C=C2\SC(=S)N(C(C(=O)O)c3ccccc3)C2=O)cc1` (stereo not drawn), the activation was 3.84% [at 17.1 µM, percent relative to cAMP agonist control] (inactive).
